Among the data in paper PMC9911399, “Two distinct binding modes provide the RNA-binding protein RbFox with extraordinary sequence specificity” are binding signal values, retold here.

Residue numbers refer to the chain shown, from its start. The full ranking holds about 16,000 sequences; the median of “ka relative to ugcaugu” is about 0.0091, and the highest 2% start at about 0.032. The sample as a whole holds a higher share of the highest values than the screen did.

The chains are these.
T1: RBFOX1 RRM (Homo sapiens, UniProt Q9NWB1 109-208)
T1 sequence: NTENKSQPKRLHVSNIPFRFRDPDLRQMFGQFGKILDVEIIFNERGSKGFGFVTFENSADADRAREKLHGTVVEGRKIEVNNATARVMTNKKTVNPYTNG

B1: ACUAAUA (DNA:RNA)
RNA: GGGAGACCGGAAUUCAGAUUGUCCACUAAUAUUAAAUCCCGUCGUAGCCACCA
DNA 1: CAATCTGAATTCCGGTCTCCC
DNA 2: TGGTGGCTACGACGGGATT
B2: UCAUCUC (DNA:RNA)
RNA: B1 RNA with A25U, U27A, A28U, A29C, A31C
DNA 1: CAATCTGAATTCCGGTCTCCC
DNA 2: TGGTGGCTACGACGGGATT
B3: ACUUGAA (DNA:RNA)
RNA: B1 RNA with A28U, A29G, U30A
DNA 1: CAATCTGAATTCCGGTCTCCC
DNA 2: TGGTGGCTACGACGGGATT
B4: UAACAGC (DNA:RNA)
RNA: B1 RNA with A25U, C26A, U27A, A28C, U30G, A31C
DNA 1: CAATCTGAATTCCGGTCTCCC
DNA 2: TGGTGGCTACGACGGGATT
B5: CCUUGGA (DNA:RNA)
RNA: B1 RNA with A25C, A28U, A29G, U30G
DNA 1: CAATCTGAATTCCGGTCTCCC
DNA 2: TGGTGGCTACGACGGGATT
B6: UGAGAAC (DNA:RNA)
RNA: B1 RNA with A25U, C26G, U27A, A28G, U30A, A31C
DNA 1: CAATCTGAATTCCGGTCTCCC
DNA 2: TGGTGGCTACGACGGGATT
B7: GACUAUG (DNA:RNA)
RNA: B1 RNA with A25G, C26A, U27C, A28U, A31G
DNA 1: CAATCTGAATTCCGGTCTCCC
DNA 2: TGGTGGCTACGACGGGATT
B8: UAACGUU (DNA:RNA)
RNA: B1 RNA with A25U, C26A, U27A, A28C, A29G, A31U
DNA 1: CAATCTGAATTCCGGTCTCCC
DNA 2: TGGTGGCTACGACGGGATT
B9: GCACGUC (DNA:RNA)
RNA: B1 RNA with A25G, U27A, A28C, A29G, A31C
DNA 1: CAATCTGAATTCCGGTCTCCC
DNA 2: TGGTGGCTACGACGGGATT
B10: CGCGUCG (DNA:RNA)
RNA: GGGAGACCGGAAUUCAGAUUGUCCCGCGUCGUUAAAUCCCGUCGUAGCCACCA
DNA 1: CAATCTGAATTCCGGTCTCCC
DNA 2: TGGTGGCTACGACGGGATT
B11: GCGCAGA (DNA:RNA)
RNA: B1 RNA with A25G, U27G, A28C, U30G
DNA 1: CAATCTGAATTCCGGTCTCCC
DNA 2: TGGTGGCTACGACGGGATT
B12: GCACCGC (DNA:RNA)
RNA: B1 RNA with A25G, U27A, A28C, A29C, U30G, A31C
DNA 1: CAATCTGAATTCCGGTCTCCC
DNA 2: TGGTGGCTACGACGGGATT
B13: GCACGCG (DNA:RNA)
RNA: B10 RNA with C25G, G26C, C27A, G28C, U29G
DNA 1: CAATCTGAATTCCGGTCTCCC
DNA 2: TGGTGGCTACGACGGGATT
B14: CGCACGC (DNA:RNA)
RNA: B10 RNA with G28A, U29C, C30G, G31C
DNA 1: CAATCTGAATTCCGGTCTCCC
DNA 2: TGGTGGCTACGACGGGATT
B15: GCGCACG (DNA:RNA)
RNA: B1 RNA with A25G, U27G, A28C, U30C, A31G
DNA 1: CAATCTGAATTCCGGTCTCCC
DNA 2: TGGTGGCTACGACGGGATT
B16: GCGCACC (DNA:RNA)
RNA: B1 RNA with A25G, U27G, A28C, U30C, A31C
DNA 1: CAATCTGAATTCCGGTCTCCC
DNA 2: TGGTGGCTACGACGGGATT
B17: CGCCACG (DNA:RNA)
RNA: B10 RNA with G28C, U29A
DNA 1: CAATCTGAATTCCGGTCTCCC
DNA 2: TGGTGGCTACGACGGGATT

In the experiment the target is T1, RBFOX1 RRM. As to the kind of experiment: EMSA; HiTS-Eq, 1 nM pool, 10 min; buffer printed only for the single-RNA assays: 10 mM Tris pH 7.5, 150 mM NaCl, 3.4 mM EDTA, 0.001% NP-40, 30 C. Particulars: tags: His6 N-terminal (pET28a); label: 5' 32P. The procedure, abridged: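 Purified RbFox RRM, wild type or mutant, was incubated for 10 min in 50 µL with 1 nM of a 5′-radiolabelled RNA pool carrying 7 randomized nucleotides, whose flanks were annealed to DNA oligonucleotides, over a series of increasing protein concentrations. Unbound RNA was resolved on 8% native PAGE, cut out, reverse-transcribed, barcoded by PCR and sequenced on an Illumina HiSeq 2500. Relative association constants were derived from changes in read counts for each RNA species versus the control reaction and normalised to the cognate motif.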
Background: Mobility shift assays separate free from complexed probe on a gel.
As for B1, the binding signal is 0.00101 KA relative to UGCAUGU.
In the case of B2 it was 0.00423 KA relative to UGCAUGU.
B3: the binding signal was 0.0101 KA relative to UGCAUGU.
In the case of B4, the binding signal is 0.00375 KA relative to UGCAUGU.
With B5, the binding signal was 0.00739 KA relative to UGCAUGU.
Consider B6, for which the binding signal was 0.0124 KA relative to UGCAUGU.
Turning to B7, the binding signal was 0.0187 KA relative to UGCAUGU.
The result for B8 reads 0.00814 KA relative to UGCAUGU; that for B9, 0.0416 KA relative to UGCAUGU; that for B10, 0.0133 KA relative to UGCAUGU.
In the case of B11 it was 0.0118 KA relative to UGCAUGU; in that of B12, 0.00949 KA relative to UGCAUGU.
As to B13, the binding signal is 0.0376 KA relative to UGCAUGU.
Regarding B14, the binding signal is 0.0306 KA relative to UGCAUGU.
On to B15, for which the binding signal is 0.062 KA relative to UGCAUGU.
The result for B16 reads 0.0133 KA relative to UGCAUGU.
The result for B17 reads 0.0114 KA relative to UGCAUGU.
